# HT1080 IDH1KD tx: toxicity to HT-1080 IDH1 knockdown cells (counter line); HT-1080 IDH1 knockdown viability, ATP luminescence, 48 h; Potency, µM (series often up to 46.1 µM), for the others: top-dose activity, negative = toxicity, most hits filed as cytotoxic; hit rate 2% among 360,000; AID 686971;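 also: potency is read from the fitted curve at half-maximal effect; 0% = DMSO wells and -100% = cell-free medium wells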
#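 % activity derives from luminescence (CellTiter-Glo), normalised to DMSO and no-cell wells. HT-1080-IDH1KD cells, 750/well, had 48 h compound exposure at 37 °C.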
# KB-3-1 tox: KB-3-1 parental cell cytotoxicity; KB-3-1 viability, CellTiter-Glo ATP luminescence, 72 h; Potency, µM (series often up to 46.1 µM), usual class: cytotoxic; hit rate 1.4% among 400,000; AID 1347075; also: potency is read from the fitted curve at half-maximal effect; nearly all actives have a fitted effect of over 60% in size
#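 Cytotoxicity in the drug-sensitive parental line KB-3-1 was scored as loss of CellTiter-Glo luminescence following 72 h incubation with compound. Values come from curve fitting of normalized concentration-response data.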
# IL-1B inflam inh: blocks inflammasome-driven IL-1 beta release; THP-1 LPS/ATP IL-1B secretion, AlphaLISA, 16 h; hits give low values; activity change, % at 57.5 µM; hit rate 4.7% among 360,000; AID 743279; in the data active = activity change below about -50%; inconclusive = mostly about -30% to -49%
#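 THP-1 cells pretreated 1 hr with compounds (up to 57.5 uM final), then stimulated with LPS (250 ng/mL final) plus ATP (1.25 mM final); secreted IL-1B measured by AlphaLISA after 16 hr, decreased signal indicating inhibition.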
# KB-V1 cytotox: kills drug-selected multidrug resistant KB-V1 cells | KB-V1 MDR cells viability, CellTiter-Glo, 72 h | Potency, µM (highest dose often 46.1 µM), most hits filed as cytotoxic | hit rate 3.4% among 400,000; also: potency is read from the fitted curve at half-maximal effect; nearly all actives have a fitted effect of over 60% in size
#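 Luminescent ATP read-out (CellTiter-Glo, 10 min) measures survival of drug-selected KB-V1 MDR cells after 72 h, 37 degrees C compound exposure. Medium: phenol-red-free DMEM, 10% FBS. Values from fitted concentration-response curves.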
# HT1080-NT tox: kills 2HG-producing HT-1080-NT fibrosarcoma cells; HT-1080-NT fibrosarcoma viability, CellTiter-Glo ATP luminescence, 48 h; Potency, µM (top dose mostly 46.1 µM), for inactives: at the top dose activity, negative = less viability, hits mostly cytotoxic; hit rate 1.6% among 360,000; AID 686970;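 also: NT is the 2HG producing partner of a matched IDH1 knockdown line; potency is read from the fitted curve at half-maximal effect; 0% = DMSO-treated cells and -100% = media-only wells without cells; nearly all actives have a fitted effect of over 55% in size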
#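 Read-out is CellTiter-Glo luminescence after 10 minutes at room temperature, following 48 hours' compound treatment of HT-1080-NT cells (750 cells/well, RPMI, 5% FBS, 37 degrees C).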
# * marks the source's active call; other numbers are inactive results; i = inactive; ? = inconclusive; · = no result shown; ! = not active in a repeat; [ ] = remark or other dose. Shown are actives, neighbours in structure and some others; about 8.8% of the full set was active somewhere. Unless noted, calls follow the shape of the dose curve; as a rule, active = well fitted curve in the direction sought with a large enough effect; inconclusive = small, poorly fitted or top-dose-only effect, or another doubt; inactive = no such curve, though single readings can be large; an effect the other way counts as inactive or inconclusive. Unless noted, % is scaled to controls: 0 for no effect and ±100 for the full control effect.
SMILES,HT1080 IDH1KD tx,KB-3-1 tox,IL-1B inflam inh,KB-V1 cytotox,HT1080-NT tox
Cc1cc(Nc2ccc([N+](=O)[O-])cc2)c2ccccc2n1,?,i,-80.1*,i,?
Nc1nc(SCC(=O)Nc2cccc([N+](=O)[O-])c2)n[nH]1,5.0%,i,20.5,i,-1.3%
OC(CNCc1ccc(Cl)cc1)C(F)(F)F (configuration not stated),-4.9%,i,-10.0,i,2.2%
CSc1ccccc1OCc1cc(C(=O)NC(C)Cc2cccc(C)n2)no1 (configuration not stated),-8.0%,·,-56.7*,·,-2.7%
COc1ccccc1C(C)NC(=O)CCNC(=O)c1ccc(Cl)cc1 (configuration not stated),2.7%,?,-0.1,i,1.5%
COc1cc2c(c(OC)c1OC)-c1ccc(SC)c(=O)cc1C(NC=O)CC2 (configuration not stated),?,0.0065µM*,29.7,0.291µM*,0.0461µM*
O=C(CSc1ccccc1)Nc1nc2ccccc2[nH]1,?,14.6µM*,26.3,?,11.6µM*
Cc1cccc(N2CCN(C(=O)CN3CCSc4ccccc43)CC2C)c1 (configuration not stated),·,i,·,?,·
COc1ccc(-c2cc(NC=O)c3ncc(-c4cnn(C)c4)n3c2)cc1,?,?,0.0,18.4µM*,?
O=C(NC1CCCCC1)N1CCCC(c2nc3ccccc3[nH]2)C1 (configuration not stated),-5.9%,i,0.0,20.6µM*,-16.4%
Cc1ccc(C(O)c2ncc(-c3ccccc3C(F)(F)F)[nH]2)cc1F (configuration not stated),-10.1%,i,45.2,i,-20.4%
COc1ccc(C2=NN(CN3C(=O)C(=O)c4ccccc43)C(c3ccc(Br)cc3)C2)cc1 (configuration not stated),4.1%,i,-79.4*,i,8.8%
COc1ccc(N2CCOCC2)c(NC(=O)c2ccc3c(c2)OCO3)c1,0.0%,i,-8.9,i,3.7%
CCc1cc2c(Sc3nc4ccccc4s3)ncnc2s1,?,11.6µM*,?,?,5.17µM*
CN(Cc1cccc2cnccc12)C(=O)c1cc(COc2ccc(F)cc2F)on1,-13.5%,i,?,?,3.8%
O=C(CN1C(=O)C2(SCC(=O)N2c2cccc(Cl)c2)c2ccccc21)NCc1ccccc1 (configuration not stated),·,i,·,?,·
COc1ccc(S(=O)(=O)N2CCN(C(=O)c3cc(-c4ccc(C)cc4)n[nH]3)CC2)cc1,-3.9%,i,-83.2*,?,-10.8%
O=C(CN1CCN(S(=O)(=O)c2ccc(F)c(Cl)c2)CC1)N1CCc2ccccc21,1.7%,?,13.2,3.26µM*,0.8%
CCCCNC(=S)N/N=C1\C(=O)c2cccc3cccc1c23,9.3%,i,-8.6,?,9.4%
C[C@@]12CCC=C[C@H]1[C@H](c1ccc3ccccc3c1)N(Cc1ccccc1)C2=O,?,?,5.9,?,?
CCOC(=O)c1c(C)oc2c1c1c(c3ccccc32)OCN(Cc2cccnc2)C1,-5.8%,i,-12.8,?,-1.1%
Cc1cc(=O)oc2cc(OCC(=O)Nc3c(C)n(C)n(-c4ccccc4)c3=O)c(Cl)cc12,5.6%,i,-2.1,i,9.6%
COc1ccc(CN2CCCC(CO)(Cc3ccc(F)cc3)C2)cc1C (configuration not stated),-15.5%,i,-60.9*,i,-1.1%
Cc1cccc(NC(=O)c2c(O)c3ccccc3n(C)c2=O)c1,-7.6%,i,7.7,?,-8.3%
Cc1ccc(Nc2nc(Nc3ccc(C)cc3)nc(SC3=NCCS3)n2)cc1,?,i,-7.3,i,10µM*
SMILES,HT1080 IDH1KD tx,KB-3-1 tox,IL-1B inflam inh,KB-V1 cytotox,HT1080-NT tox
CCc1ccc(N2CC(C(=O)Nc3ccc(S(=O)(=O)NCC4CCCO4)cc3)CC2=O)cc1 (configuration not stated),-3.0%,i,-2.5,i,3.3%
Cc1nc(N/N=C/c2cccc(F)c2)cc(N2CCOCC2)n1,-1.4%,i,-96.7*,?,-0.8%
Cc1cc(F)ccc1N1CCC(N2CCN(CCC(C)C)C(CCO)C2)CC1 (configuration not stated),?,i,-66.0*,?,18.4µM*
O=C(Nc1ccc(Cl)cc1)C1C2CCC3C(CCC21)C3(Cl)Cl (configuration not stated),?,i,-23.3,i,-11.5%
COc1ccc(-c2csc(NC(=O)c3ccccc3S(C)(=O)=O)n2)cc1,-1.1%,i,-95.2*,?,4.5%
Cc1ccc(NC(=O)COC(=O)C2CCN(c3ccc(C(F)(F)F)cn3)CC2)cc1,-6.8%,i,16.6,?,0.1%[9.24 µM]
CCNC(=O)CC1C(=O)N(c2ccc(F)cc2)C(=S)N1CCc1ccncc1 (configuration not stated),5.3%,i,2.4,i,6.1%
COc1ccc(-n2nc(C(=O)NCC(=O)NCc3ccco3)c3ccccc3c2=O)cc1Cl,-0.5%,i,-3.9,5.8µM*,0.5%
CCc1cccc(NC(=O)Cn2cc(C=O)c3ccccc32)c1,16.4µM*,?,17.6,20.6µM*,?
COc1ccc(N(C(=O)Cc2cccs2)C(C(=O)NC2CCCC2)c2ccncc2)cc1 (configuration not stated),-0.7%,i,-4.2,?,5.0%
O=C(CN1CCN(Cc2ccc(Cl)cc2)CC1)N/N=C/C=C/c1ccccc1[N+](=O)[O-],-3.2%,20.6µM*,-4.9,i,-0.1%
COc1ccc(NC(=O)CC2C(=O)N(C)C(=S)N2Cc2cccs2)cc1 (configuration not stated),-7.4%,i,-7.6,i,-7.9%
COCCCNc1nc2c(c(=O)[nH]c(=O)n2C)n1CC(O)COc1ccc(Cl)cc1 (configuration not stated),·,i,·,i,·
CCc1nnc2c3ccccc3nc(Nc3ccc(F)cc3C)n12,·,i,·,i,·
CCN1C(=O)C(CC(=O)Nc2ccc(OC)cc2)N(CCc2ccc(F)cc2)C1=S (configuration not stated),?,?,-63.7*,i,?
O=C(N/N=C/c1ccccc1)c1ccc2c(c1)OCO2,-1.4%,i,0.0,i,-3.9%
C=CS(=O)(=O)c1c2cc(OC)ccc2nc2ccc(OC)cc12,?,?,-98.4*,20.6µM*,?
Cc1c(Cl)cccc1NS(=O)(=O)c1cc2c(cc1Cl)CCC(=O)N2,·,i,·,i,·
COc1ccc(CCNCCC(=O)Nc2c(C)cc(C)cc2C)cc1OC,-16.5%,i,-64.3*,i,8.2%
COc1cc(NC(=O)c2ccc(-c3ccnn3C)c3ccoc23)cc(OC)c1OC,0.8%,i,-6.9,?,29.4%
C=CCNC(=O)CC(=O)N/N=C/c1cccs1,1.4%,i,0.0,i,2.9%
Cc1cc(SC#N)cc(C)c1NC(=O)CCl,23.1µM*,i,-64.4*,i,18.4µM*
